Structures are written as SMILES. This is part of a sample that, as a whole, favours compounds with a hit. Of some 79,000 tested, about 15% had one in any assay. Activity calls are given as the source filed them. No stated cut-off is given here; in the data, active means growth inhibition above about 70%; inactive means the rest. Where a SMILES comes first, the peptide text is derived from it. The star is where a group is joined. Boc = CC(C)(C)OC(=O)*; tBu = CC(C)(C)*

One assay can be described thus: NCI Yeast Anticancer Drug Screen. Data for the mec2-1 strain (AID 157). The conditions noted are these: S. cerevisiae mec2-1 strain, at 50.0 µM, stronger effect = higher value. An outline of the steps: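 mec2-1 yeast strain, carrying an alteration in DNA damage repair or cell cycle control, was exposed to compounds; growth inhibition was measured relative to vehicle-treated controls.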
Consider `Cc1sc2nc(N(C)C)oc(=O)c2c1C`, for which the growth inhibition was 51% (inactive).
As for `Cc1ccc(S(=O)(=O)NN=C2C(C)(C)C(=O)C2(C)C)cc1`, the growth inhibition was -1.1% (inactive).
In the case of `Cc1ccc(OC(=O)NC(C)(C)C)cc1`, the growth inhibition is -18.9% (inactive).
For `OC1c2ccccc2-c2ccccc21`, the growth inhibition is 0.95% (inactive).
For the molecule `O=C(CNC(=O)c1ccccc1)Nc1ccc([N+](=O)[O-])cc1`, the growth inhibition is -0.65% (inactive).
On to `O=[N+]([O-])c1ccc(N/N=C/C(Br)(Br)Br)c([N+](=O)[O-])c1`, for which the growth inhibition is -0.65% (inactive).
On the same count and under the same terms, as for `O=C1C(NS(=O)(=O)c2ccccc2)=C(N(Cc2ccccc2)Cc2ccccc2)C(=O)c2ccccc21`, the figure is 7.4% (inactive); as for `O=c1c2ccccc2[nH]c2ccc(Br)cc12`, 2.2% (inactive); as for `CC(=O)Nc1ccc(NC(=O)Nc2cc(Cl)ccc2C)cc1`, 5.05% (inactive).
Consider `Cc1ccc2nc(-c3ccc(-c4nc5ccc(C)cc5o4)c(O)c3)oc2c1`, for which the growth inhibition is -14.4% (inactive).
For the molecule `CCN/C(C)=C\C(=O)OCC`, the growth inhibition is 8.95% (inactive).
On the same count and under the same terms, as for `O=S(=O)(O)c1cc(Cl)c(O)c(Cl)c1`, the figure is -21.8% (inactive); as for `Clc1ccc2nc(/C=C/c3ccccc3)ccc2c1`, -4.2% (inactive).
`O=S(=O)(O)CNc1ccc(Cl)cc1`: the growth inhibition is -12.7% (inactive).
Regarding `CC(=O)N1CC(=O)N2C(=O)/C(=C/c3ccc(Cl)cc3)N=C12`, the growth inhibition was 1.35% (inactive).
On the same count and under the same terms, as for `Cc1ccc(S(=O)(=O)C(C#N)CCC(=O)c2ccc(Cl)cc2)cc1` (stereo not given), the figure is 3.55% (inactive); as for `COc1ccc(N2NC(c3ccccc3)(c3ccccc3)C(C)C2=O)cc1` (stereo not given), 17.1% (inactive).
As to `NC(=O)N/N=C1\CCCCC12CCCCC2`, the growth inhibition was 6.25% (inactive).
In the case of `CCCCCCCCCCCCCCCCOc1ccc(Sc2ccc([N+](=O)[O-])cc2)cc1`, the growth inhibition was 4.2% (inactive).
For the molecule `CCC(=O)CC(=O)C(=O)OC`, the growth inhibition is 14.6% (inactive).
On to `Cc1ccc(S(=O)(=O)C(=S)N(C)N(C)C)cc1`, for which the growth inhibition was 25.4% (inactive).
`CC1CCCC2(CN=C(Nc3ccccc3)O2)C1` (stereo not given): the growth inhibition is -8.45% (inactive).
For `O=C(CC(C(=O)c1cccs1)c1cccs1)c1ccsc1` (stereo not given), the growth inhibition was -24.1% (inactive).
On the same count and under the same terms, under `Cc1ccc(NC(=NCCCN(C)C)C(c2ccccc2)c2ccccc2)cc1` stands -0.25% (inactive).
`COc1cc2c(cc1OC)[C@H]1C(COC(=O)Nc3ccccc3)CN1CC2` (stereo not given in full): the growth inhibition was -0.7% (inactive).
In the case of `O=c1[nH]c(=O)n(C2OC(COP(=O)(O)OP(=O)(O)OC3OC(CO)C(O)C(O)C3O)C(O)C2O)cc1F` (stereo not given), the growth inhibition is 3.65% (inactive).
Same read-out and setting: under `COC1=C2CC(C)CC(OC)C(OC(C)=O)C(C)/C=C(\C)C(OC(N)=O)C(OC)/C=C\C=C(/C)C(=O)NC(=CC1=O)C2=O` (stereo not given) stands 91% (active); under `NS(=O)(=O)c1ncc(C(=O)N2CCN(Cc3ccccc3)CC2)[nH]1`, -7.75% (inactive); under `CC(C)(OC(=O)Nc1ccccc1)c1ccc([N+](=O)[O-])cc1`, 9.1% (inactive).
For `CCCOC(=O)c1c(C)c(C)cc(C)c1C`, the growth inhibition is 1.75% (inactive).
As for `CCOC(=O)Nc1nc(-c2ccc(Br)cc2)cs1`, the growth inhibition is -5.4% (inactive).
Consider `O=c1[nH]cc(CCOCc2ccccc2)c(=O)[nH]1`, for which the growth inhibition was -8.15% (inactive).
Turning to `CS(=O)(=O)/C=C/c1ccccc1`, the growth inhibition is -8.15% (inactive).
In the case of `c1ccc2c3c([nH]c2c1)CCCCCC3`, the growth inhibition was 14.6% (inactive).
Regarding `O=C(O)c1ccccc1C(=O)CC(O)(C(F)(F)F)C(F)(F)F`, the growth inhibition was 9.9% (inactive).
`CSc1ccc2c(c1)Cc1cc(NC(C)=O)ccc1-2`: the growth inhibition is -9.05% (inactive).
On to `Cc1c(F)c(N)c2c(=O)cc(-c3ccc(N)c(F)c3)oc2c1F`, for which the growth inhibition was 16.1% (inactive).
Turning to `CC(OC(C)(C)C)C(NC(=O)C(N)CCCCNC(=O)OC(C)(C)C)C(=O)NC(Cc1ccccc1)C(=O)O` (stereo not given) (H-Lys(Boc)-Thr(tBu)-Phe-OH; configuration not given here), the growth inhibition is -11.6% (inactive).
`COc1ccc(/C=C\c2cc(OC)c(OC)c(OC)c2)cc1OC`: the growth inhibition is 9.05% (inactive).
Regarding `COc1ccc(NC(=O)Nc2ccc(Cl)cc2C)cc1`, the growth inhibition was -2.8% (inactive).

The next assay in a line: NCI Yeast Anticancer Drug Screen. Data for the sgs1 mgt1 strain (AID 161).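 Further: 0% = growth of cultures given vehicle only.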 The conditions noted are these: S. cerevisiae sgs1 mgt1 strain, at 50.0 µM, stronger effect = higher value. The procedure, abridged: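 Yeast cells carrying a defined DNA-repair defect were exposed to test compounds. Growth inhibition was measured relative to vehicle-treated controls.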
`Cc1sc2nc(N(C)C)oc(=O)c2c1C`: the growth inhibition is 33.6% (inactive).
The same measure, in the same setting: as for `Cc1ccc(S(=O)(=O)NN=C2C(C)(C)C(=O)C2(C)C)cc1`, the figure is -32.9% (inactive).
Consider `Cc1ccc(OC(=O)NC(C)(C)C)cc1`, for which the growth inhibition was 11.2% (inactive).
As for `OC1c2ccccc2-c2ccccc21`, the growth inhibition is -15.4% (inactive).
In the case of `O=C(CNC(=O)c1ccccc1)Nc1ccc([N+](=O)[O-])cc1`, the growth inhibition is -1.5% (inactive).
As to `O=[N+]([O-])c1ccc(N/N=C/C(Br)(Br)Br)c([N+](=O)[O-])c1`, the growth inhibition is -21.2% (inactive).
Consider `O=C1C(NS(=O)(=O)c2ccccc2)=C(N(Cc2ccccc2)Cc2ccccc2)C(=O)c2ccccc21`, for which the growth inhibition was 26.1% (inactive).
Consider `O=c1c2ccccc2[nH]c2ccc(Br)cc12`, for which the growth inhibition was 3.8% (inactive).
For `CC(=O)Nc1ccc(NC(=O)Nc2cc(Cl)ccc2C)cc1`, the growth inhibition is 0.7% (inactive).
Take `Cc1ccc2nc(-c3ccc(-c4nc5ccc(C)cc5o4)c(O)c3)oc2c1`: the growth inhibition is -27.1% (inactive).
With `CCN/C(C)=C\C(=O)OCC`, the growth inhibition is -0.65% (inactive).
For the molecule `O=S(=O)(O)c1cc(Cl)c(O)c(Cl)c1`, the growth inhibition was 9.15% (inactive).
Regarding `Clc1ccc2nc(/C=C/c3ccccc3)ccc2c1`, the growth inhibition was -9.4% (inactive).
On to `O=S(=O)(O)CNc1ccc(Cl)cc1`, for which the growth inhibition is 4.05% (inactive).
The same measure, in the same setting: as for `CC(=O)N1CC(=O)N2C(=O)/C(=C/c3ccc(Cl)cc3)N=C12`, the figure is 11.9% (inactive).
As for `Cc1ccc(S(=O)(=O)C(C#N)CCC(=O)c2ccc(Cl)cc2)cc1` (stereo not given), the growth inhibition is 6.75% (inactive).
Regarding `COc1ccc(N2NC(c3ccccc3)(c3ccccc3)C(C)C2=O)cc1` (stereo not given), the growth inhibition was 40.4% (inactive).
As for `NC(=O)N/N=C1\CCCCC12CCCCC2`, the growth inhibition was -4.9% (inactive).
Take `CCCCCCCCCCCCCCCCOc1ccc(Sc2ccc([N+](=O)[O-])cc2)cc1`: the growth inhibition was 35.6% (inactive).
With `CCC(=O)CC(=O)C(=O)OC`, the growth inhibition was -8.45% (inactive).
The same measure, in the same setting: as for `Cc1ccc(S(=O)(=O)C(=S)N(C)N(C)C)cc1`, the figure is 36.4% (inactive); as for `CC1CCCC2(CN=C(Nc3ccccc3)O2)C1` (stereo not given), -7.05% (inactive).
For `O=C(CC(C(=O)c1cccs1)c1cccs1)c1ccsc1` (stereo not given), the growth inhibition was 10.6% (inactive).
Consider `Cc1ccc(NC(=NCCCN(C)C)C(c2ccccc2)c2ccccc2)cc1`, for which the growth inhibition was -5.4% (inactive).
Take `COc1cc2c(cc1OC)[C@H]1C(COC(=O)Nc3ccccc3)CN1CC2` (stereo not given in full): the growth inhibition was -42.7% (inactive).
Turning to `O=c1[nH]c(=O)n(C2OC(COP(=O)(O)OP(=O)(O)OC3OC(CO)C(O)C(O)C3O)C(O)C2O)cc1F` (stereo not given), the growth inhibition is 8.8% (inactive).
Still for that read-out and setting: under `COC1=C2CC(C)CC(OC)C(OC(C)=O)C(C)/C=C(\C)C(OC(N)=O)C(OC)/C=C\C=C(/C)C(=O)NC(=CC1=O)C2=O` (stereo not given) stands 92.2% (active).
As to `NS(=O)(=O)c1ncc(C(=O)N2CCN(Cc3ccccc3)CC2)[nH]1`, the growth inhibition is 7.2% (inactive).
As for `CC(C)(OC(=O)Nc1ccccc1)c1ccc([N+](=O)[O-])cc1`, the growth inhibition was 13.2% (inactive).
Turning to `CCCOC(=O)c1c(C)c(C)cc(C)c1C`, the growth inhibition was 14.6% (inactive).
With `CCOC(=O)Nc1nc(-c2ccc(Br)cc2)cs1`, the growth inhibition is -2.1% (inactive).
With `O=c1[nH]cc(CCOCc2ccccc2)c(=O)[nH]1`, the growth inhibition was 0.3% (inactive).
Still for that read-out and setting: as for `CS(=O)(=O)/C=C/c1ccccc1`, the figure is -7.35% (inactive); as for `c1ccc2c3c([nH]c2c1)CCCCCC3`, 15.1% (inactive); as for `O=C(O)c1ccccc1C(=O)CC(O)(C(F)(F)F)C(F)(F)F`, -1.5% (inactive).
On to `CSc1ccc2c(c1)Cc1cc(NC(C)=O)ccc1-2`, for which the growth inhibition is -4.25% (inactive).
For the molecule `Cc1c(F)c(N)c2c(=O)cc(-c3ccc(N)c(F)c3)oc2c1F`, the growth inhibition is 30.1% (inactive).
In the case of `CC(OC(C)(C)C)C(NC(=O)C(N)CCCCNC(=O)OC(C)(C)C)C(=O)NC(Cc1ccccc1)C(=O)O` (stereo not given) (H-Lys(Boc)-Thr(tBu)-Phe-OH; configuration not given here), the growth inhibition was -39.4% (inactive).
`COc1ccc(/C=C\c2cc(OC)c(OC)c(OC)c2)cc1OC`: the growth inhibition was -17.7% (inactive).
For `COc1ccc(NC(=O)Nc2ccc(Cl)cc2C)cc1`, the growth inhibition was -11.6% (inactive).

The values are drawn from PubChem BioAssay (NCI).
